Unmarked numbers belong to inactive results. The call rests on the fitted dose curve; in most records, active means well fitted curve in the direction sought with a large enough effect; inconclusive means small, poorly fitted or top-dose-only effect, or another doubt; inactive means no such curve, though single readings can be large; an effect the other way counts as inactive or inconclusive. Inconclusive results are not listed.
System: Nanoluciferase (engineered Oplophorus gracilirostris luciferase)
Test: Primary Nanoluciferase (NLuc) qHTS assay for identification of artifact compounds. (AID 1845222);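 further: 0% = DMSO and -100% = no enzyme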
Conditions: NLuc-conditioned medium, Nano-Glo luminescence, 5 min; series mostly up to 54.1 µM; activity, negative = inhibition: at the top concentration
In short: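 Diluted conditioned medium from NLuc-expressing S16 cells treated with compounds for 15 min at room temperature, then Nano-Glo substrate added; luminescence read after 5 min. Percent inhibition versus no-enzyme and DMSO controls fitted to 4-parameter Hill equation.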

| Structure (SMILES) | activity, negative = inhibition |
| --- | --- |
| O=S(=O)(N[C@H]1CCCC[C@@H]1N1CCOCC1)c1ccc(Cl)cc1 | 1.6% |
| Cc1ccnc(NC(=O)C(C)c2cccc(C(=O)c3ccccc3)c2)c1 (stereo not drawn) | 4.5% |
| NC(N)=N/N=C/c1ccccc1Cl | -1.01% |
| CNCCCC1(c2ccccc2)OC(C)(C)c2ccccc21 (stereo not drawn) | 0% |
| C=C1C(=O)O[C@@H]2C[C@H](C)C3=CC(=O)[C@H](O)[C@@]3(C)C[C@H]12 | -1.41% |
| CC(C)/C=C1\NC(=O)C(C(C)C)n2c1nc1ccccc1c2=O (stereo not drawn) | 4.81% |
| CC/C=C\CC1C(=O)C=CC1(CCCCC1CCC(=O)O1)OC(C)=O (stereo not drawn) | -3.82% |
| COc1ccc(CN2CCN(C(=O)CCNC(=O)c3ccc(C(C)(C)C)cc3)CC2)cc1 | 0% |
| C=C1C(=O)O[C@H]2C3=C(C)CCC[C@]3(C)C(=O)C[C@@H]12 | 0% |
| NC(=O)c1nc(Nc2ccccc2)sc1NC(=O)C1CCCCC1 | 0.458% |
| CCOC(=O)c1cnc2ccc(-c3cncc(NS(=O)(=O)c4ccccc4)c3)cn12 | -2.79% |
| Oc1ccc(-c2cnc3ccc(NCc4ccco4)nn23)cc1 | 1.88% |
| Fc1ccc(-c2cncc(CN3CCN(c4cccc5c4OCCO5)CC3)c2)cc1 | -1.87% |
| N#Cc1ccc2ncnc(NCCc3ccccc3)c2c1 | 1.72% |
| CCn1c(=O)n([C@H]2CCCN(c3nccc(-c4cc5ccccc5o4)n3)C2)c2ccccc21 | -0.164% |
| C=C(CCC1C(C)(O)CCC2C(C)(C)C(O)CCC12C)C(O)CO (stereo not drawn) | -8.54% |
| COc1cc(O)c2c(c1)C1OC1C[C@H](O)[C@H](O)C(=O)/C=C\C[C@H](C)OC2=O (stereo partly drawn) | -6.18% |
| C=C1C(=O)O[C@H]2C1CCC(C)=C1C(=O)C=C(C)[C@@]12O (stereo partly drawn) | 0.318% |
| CC(=O)OC1CC(O)(C(C)C)C2C(OC(=O)c3ccc(O)cc3)C=C(C)C(=O)CC12C (stereo not drawn) | 3.54% [at 25.7 µM] |
| Cc1ccc(NC(=O)N2CCN(c3nc(N)nc4sc(-c5cccnc5)nc34)CC2)cc1 | -5.88% |

| Structure (SMILES) | activity, negative = inhibition |
| --- | --- |
| C=C[C@]1(C)C[C@H](O)[C@H]2C(=C)C(=O)O[C@@H]2[C@H]1C(=C)CO | 2.17% |
| C#CCOc1ccc2c(c1)c(-c1ccc(C(C)C)cc1)nc(=O)n2C(C)C | -3.5% |
| CNCc1cc(-c2ccccc2F)n(S(=O)(=O)c2cccnc2)c1 | 0.415% |
| C=C1C(=O)OC2/C=C(\COC(C)=O)CC/C=C(\C=O)CC(OC(=O)C(C)CC)C12 (stereo not drawn) | 1.04% [at 25.7 µM] |
| CCC(C)CNCC(=O)N1CCc2sccc2C1COc1cccc(C)c1 (stereo not drawn) | 4.32% |
| N[C@@H]1c2cccnc2[C@H](OC(=O)N2CCC(n3c(=O)[nH]c4ncccc43)CC2)CC[C@H]1c1cccc(F)c1F | 0% |
| Cn1cc(-c2ccc(F)c(C(F)(F)F)c2)nc1C1CCN(c2ncnc3[nH]ncc23)CC1 | 0% [at 25.7 µM] |
| C=C1C(=O)O[C@@H]2[C@H]1CCC(C)=C(CCC(=O)O)[C@@]2(C)O | 0% |
| CNc1cccc(CCOc2ccc3c(c2)CN(CC(F)(F)F)C(=O)[C@H](CC(=O)O)C3)n1 | 3.13% |
| CC(CCC1(O)OC2CC3C4CC=C5CC(O[C@@H]6O[C@H](CO)[C@@H](O[C@@H]7O[C@@H](C)[C@H](O)[C@@H](O)[C@H]7O)[C@H](O)[C@H]6O[C@@H]6O[C@@H](C)[C@H](O)[C@@H](O)[C@H]6O)CCC5(C)C4CCC3(C)C2C1C)CO[C@@H]1O[C@H](CO)[C@@H](O)[C@H](O)[C@H]1O (stereo partly drawn) | 2.85% [at 11.6 µM] |
| Cc1cc(C(=O)Cn2cc(C#N)ccc2=O)c(C)n1Cc1ccccc1 | -0.266% |
| Nc1ncnc2c1nc(Cl)n2C1OC2COP(=O)(O)OC2C1O (stereo not drawn) | 1.89% |
| CCCC(CCC)C(=O)NCc1ccc2c(cnn2-c2ccccc2OC)c1 | 2.68% |
| CNC(=O)c1cc(Oc2ccc(NC(=O)c3cccc(C(F)(F)F)c3)cc2)ccn1 | 0% |
| O=C1Nc2nc(-c3c(O)cccc3OCC3CC3)cc([C@@H]3CCCNC3)c2CO1 | 3.71% |
| CC1(C)C2CCC(CO[C@@H]3O[C@H](CO[C@@H]4OC[C@](O)(CO)[C@H]4O)[C@@H](O)[C@H](O)[C@H]3O)C1C2 (stereo partly drawn) | 4.14% [at 25.7 µM] |
| COc1ccc(S(=O)(=O)N2CCC[C@H]2C(=O)Nc2cc(C)cc(C)c2)cc1 | 1.66% |
| Cc1ccccc1C(C(=O)NC1CCCCC1)N(C(=O)Cn1cnc2ccccc21)c1cccc(F)c1 (stereo not drawn) | -4.72% |
| CN(C)CCOC(C)(c1ccccc1)c1ccc(Cl)cc1 (stereo not drawn) | -4.23% |

System: not listed separately
Test: Primary redox qHTS assay for identification of artifact compounds. (AID 1845223);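 further: 0% = DMSO and 100% = reference compound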
Conditions: Amplex Red/HRP redox cycling with DTT, fluorescence; series mostly up to 53.8 µM; redox activity (% of DA3003): at the top concentration
In short: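 Redox-cycling detection via DTT (250 uM final) oxidation coupled to Amplex Red (25 uM)/HRP (250 mU/mL) in HBSS. 15 min preincubation plus 30 min after DTT, room temperature. Ex/Em 525/598 nm; 4-parameter Hill fit against DMSO and 10 uM DA3003.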

| Structure (SMILES) | redox activity (% of DA3003) |
| --- | --- |
| O=S(=O)(N[C@H]1CCCC[C@@H]1N1CCOCC1)c1ccc(Cl)cc1 | 15.6% |
| Cc1ccnc(NC(=O)C(C)c2cccc(C(=O)c3ccccc3)c2)c1 (stereo not drawn) | -0.618% |
| NC(N)=N/N=C/c1ccccc1Cl | -1.34% |
| CNCCCC1(c2ccccc2)OC(C)(C)c2ccccc21 (stereo not drawn) | -6.46% |
| C=C1C(=O)O[C@@H]2C[C@H](C)C3=CC(=O)[C@H](O)[C@@]3(C)C[C@H]12 | -10.1% |
| CC(C)/C=C1\NC(=O)C(C(C)C)n2c1nc1ccccc1c2=O (stereo not drawn) | -14% |
| CC/C=C\CC1C(=O)C=CC1(CCCCC1CCC(=O)O1)OC(C)=O (stereo not drawn) | 17.4% |
| COc1ccc(CN2CCN(C(=O)CCNC(=O)c3ccc(C(C)(C)C)cc3)CC2)cc1 | 12% |
| C=C1C(=O)O[C@H]2C3=C(C)CCC[C@]3(C)C(=O)C[C@@H]12 | -2.15% |
| NC(=O)c1nc(Nc2ccccc2)sc1NC(=O)C1CCCCC1 | -4.65% |
| CCOC(=O)c1cnc2ccc(-c3cncc(NS(=O)(=O)c4ccccc4)c3)cn12 | -1.29% |
| Oc1ccc(-c2cnc3ccc(NCc4ccco4)nn23)cc1 | -8.31% |
| Fc1ccc(-c2cncc(CN3CCN(c4cccc5c4OCCO5)CC3)c2)cc1 | 9.6% |
| N#Cc1ccc2ncnc(NCCc3ccccc3)c2c1 | -7.56% |
| CCn1c(=O)n([C@H]2CCCN(c3nccc(-c4cc5ccccc5o4)n3)C2)c2ccccc21 | -3.17% |
| C=C(CCC1C(C)(O)CCC2C(C)(C)C(O)CCC12C)C(O)CO (stereo not drawn) | -3.7% |
| COc1cc(O)c2c(c1)C1OC1C[C@H](O)[C@H](O)C(=O)/C=C\C[C@H](C)OC2=O (stereo partly drawn) | 18.3% |
| C=C1C(=O)O[C@H]2C1CCC(C)=C1C(=O)C=C(C)[C@@]12O (stereo partly drawn) | 0.314% |
| CC(=O)OC1CC(O)(C(C)C)C2C(OC(=O)c3ccc(O)cc3)C=C(C)C(=O)CC12C (stereo not drawn) | 1.54% [at 25.6 µM] |
| Cc1ccc(NC(=O)N2CCN(c3nc(N)nc4sc(-c5cccnc5)nc34)CC2)cc1 | 13.6% |

| Structure (SMILES) | redox activity (% of DA3003) |
| --- | --- |
| C=C[C@]1(C)C[C@H](O)[C@H]2C(=C)C(=O)O[C@@H]2[C@H]1C(=C)CO | -0.429% |
| C#CCOc1ccc2c(c1)c(-c1ccc(C(C)C)cc1)nc(=O)n2C(C)C | 2.16% |
| CNCc1cc(-c2ccccc2F)n(S(=O)(=O)c2cccnc2)c1 | -9.96% |
| C=C1C(=O)OC2/C=C(\COC(C)=O)CC/C=C(\C=O)CC(OC(=O)C(C)CC)C12 (stereo not drawn) | 8.4% [at 25.6 µM] |
| CCC(C)CNCC(=O)N1CCc2sccc2C1COc1cccc(C)c1 (stereo not drawn) | 6.86% |
| N[C@@H]1c2cccnc2[C@H](OC(=O)N2CCC(n3c(=O)[nH]c4ncccc43)CC2)CC[C@H]1c1cccc(F)c1F | -4.96% |
| Cn1cc(-c2ccc(F)c(C(F)(F)F)c2)nc1C1CCN(c2ncnc3[nH]ncc23)CC1 | -6.42% [at 25.6 µM] |
| C=C1C(=O)O[C@@H]2[C@H]1CCC(C)=C(CCC(=O)O)[C@@]2(C)O | -8.13% |
| CNc1cccc(CCOc2ccc3c(c2)CN(CC(F)(F)F)C(=O)[C@H](CC(=O)O)C3)n1 | 17% |
| CC(CCC1(O)OC2CC3C4CC=C5CC(O[C@@H]6O[C@H](CO)[C@@H](O[C@@H]7O[C@@H](C)[C@H](O)[C@@H](O)[C@H]7O)[C@H](O)[C@H]6O[C@@H]6O[C@@H](C)[C@H](O)[C@@H](O)[C@H]6O)CCC5(C)C4CCC3(C)C2C1C)CO[C@@H]1O[C@H](CO)[C@@H](O)[C@H](O)[C@H]1O (stereo partly drawn) | 12.7% [at 11.5 µM] |
| Cc1cc(C(=O)Cn2cc(C#N)ccc2=O)c(C)n1Cc1ccccc1 | -5.63% |
| Nc1ncnc2c1nc(Cl)n2C1OC2COP(=O)(O)OC2C1O (stereo not drawn) | -2.51% |
| CCCC(CCC)C(=O)NCc1ccc2c(cnn2-c2ccccc2OC)c1 | 15.2% |
| CNC(=O)c1cc(Oc2ccc(NC(=O)c3cccc(C(F)(F)F)c3)cc2)ccn1 | 15.9% |
| O=C1Nc2nc(-c3c(O)cccc3OCC3CC3)cc([C@@H]3CCCNC3)c2CO1 | -1.09% |
| CC1(C)C2CCC(CO[C@@H]3O[C@H](CO[C@@H]4OC[C@](O)(CO)[C@H]4O)[C@@H](O)[C@H](O)[C@H]3O)C1C2 (stereo partly drawn) | -15.3% [at 25.6 µM] |
| COc1ccc(S(=O)(=O)N2CCC[C@H]2C(=O)Nc2cc(C)cc(C)c2)cc1 | 13.7% |
| Cc1ccccc1C(C(=O)NC1CCCCC1)N(C(=O)Cn1cnc2ccccc21)c1cccc(F)c1 (stereo not drawn) | 8.12% |
| CN(C)CCOC(C)(c1ccccc1)c1ccc(Cl)cc1 (stereo not drawn) | 7.75% |

— PubChem BioAssay (NCATS)
